Screens from PubChem BioAssay.
Shown are actives, neighbours in structure and some others; about 10% of the full set was active somewhere.
HP1b chromo inh – inhibitors of HP1-beta chromodomain binding to methylated histone tails; P83916; AlphaScreen HP1-beta / biotin-H3K9me3 peptide binding; Potency, µM (titrated, usually from 114 µM), actives largely listed as inhibitors; 390,000 compounds, 0.56% hits; AID 540317; note: nearly all actives have a fitted effect of over 70% in size
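HP1-beta protein (50 nM final) preincubated 30 min at room temperature with biotinylated H3(1-18)K9me3 peptide (50 nM) in PBS pH 7.4, 0.01% Tween-20, then compound added for 30 min. AlphaScreen streptavidin donor/nickel chelate acceptor beads (10 ug/mL final), 30 min dark, luminescence read.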
BAZ2B inh – BAZ2B (human) inhibition; Q9UIF8; AlphaScreen BAZ2B-H3K14Ac peptide displacement; Potency, µM (titrated, usually from 114 µM), hits mostly inhibitors; 360,000 compounds, 4.4% hits; AID 504333; note: nearly all actives have a fitted effect of over 60% in size
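BAZ2B (50 nM) with biotin-H3(5-23)K14Ac peptide (50 nM) in PBS pH 7.4, 0.01% Tween-20, preformed 30 min, then compound 30 min at room temperature; top concentration 110uM. AlphaScreen streptavidin donor/nickel chelate acceptor beads (10 ug/mL final), 20 min dark, signal read.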
GLS inh – glutaminase GLS (human) inhibition | AID 624170 | O94925 | 410,000 compounds, 0.21% hits | Potency, µM (top dose mostly 45.5 µM), most hits filed as inhibitors | GLS enzymatic activity, qHTS titration
Target sequence (O94925 whole entry, looked up): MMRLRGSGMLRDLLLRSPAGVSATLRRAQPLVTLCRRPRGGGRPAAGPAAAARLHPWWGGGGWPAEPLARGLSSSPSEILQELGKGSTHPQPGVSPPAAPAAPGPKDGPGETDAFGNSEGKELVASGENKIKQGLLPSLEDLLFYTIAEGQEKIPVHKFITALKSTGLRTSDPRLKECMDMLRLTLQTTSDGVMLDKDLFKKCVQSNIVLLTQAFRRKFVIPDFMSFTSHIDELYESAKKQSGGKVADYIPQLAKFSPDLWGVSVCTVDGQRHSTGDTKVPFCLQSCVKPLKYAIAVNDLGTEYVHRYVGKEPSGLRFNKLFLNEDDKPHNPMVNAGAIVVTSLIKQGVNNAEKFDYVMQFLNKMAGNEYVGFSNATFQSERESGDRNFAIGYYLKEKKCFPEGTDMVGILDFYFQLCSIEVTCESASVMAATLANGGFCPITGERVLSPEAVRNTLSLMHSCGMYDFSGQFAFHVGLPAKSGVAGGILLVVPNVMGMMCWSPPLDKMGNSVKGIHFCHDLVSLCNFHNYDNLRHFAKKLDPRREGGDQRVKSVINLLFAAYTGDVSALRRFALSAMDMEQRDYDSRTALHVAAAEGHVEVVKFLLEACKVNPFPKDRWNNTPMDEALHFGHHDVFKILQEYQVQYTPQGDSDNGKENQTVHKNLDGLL
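Compounds were pin-transferred onto hKGA, after which L-glutamine (1 mM solution) and a detection mix of glutamate oxidase, HRP and Amplex Red were added. Initial and 30 min RT fluorescence reads were collected.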
G9a inh – blocks human histone lysine methyltransferase G9a | Potency, µM (series often up to 102 µM), hits mostly inhibitors | 350,000 compounds, 8.8% hits | G9a H3K9 monomethylation, AlphaScreen, 2 h; note: nearly all actives have a fitted effect of over 75% in size
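Signal arises when biotinylated H3K9 peptide, once monomethylated, bridges streptavidin donor and antibody-captured acceptor beads. Enzyme at 20 nM was preincubated 15 min with test compounds; peptide 500 nM and SAM 20 uM then reacted for 2 h.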
JMJD2A Tudor – JMJD2A Tudor domain (human) inhibition; O75164; AlphaScreen JMJD2A-Tudor / H3K4me3 peptide binding; Potency, µM (series often up to 114 µM), actives largely listed as inhibitors; 390,000 compounds, 4.4% hits; note: nearly all actives have a fitted effect of over 50% in size
Large screens that a line does not name were inactive. Calls come from the whole dose curve; as a rule, active = well fitted curve in the direction sought with a large enough effect; inconclusive = small, poorly fitted or top-dose-only effect, or another doubt; inactive = no such curve, though single readings can be large; an effect the other way counts as inactive or inconclusive.

COc1ccc(S(=O)(=O)N2CCCOC2CNC(=O)C(=O)NCCCn2ccnc2)cc1 (centres undefined)	BAZ2B inh 79µM
COc1cc([N+](=O)[O-])ccc1NC(=O)N1CCC2(CC1)Nc1ccccc1-n1cccc12	BAZ2B inh inconclusive, GLS inh inconclusive, G9a inh inconclusive, JMJD2A Tudor inconclusive
COCCCN(C(=S)NC(=O)c1ccc(Br)cc1)c1c(N)n(Cc2ccccc2)c(=O)[nH]c1=O	G9a inh 50µM
C=C[C@]1(C)C[C@@H](OC(=O)CO)[C@]2(C)C(C)CC[C@]3(CCC(=O)[C@H]32)[C@@H](C)[C@@H]1O (some centres undefined)	none (no result: HP1b chromo inh, BAZ2B inh, G9a inh, JMJD2A Tudor)
CCOC(=O)c1nnn(-c2ccccc2)c1C	none
O=[N+]([O-])c1ccc(C[n+]2cccc3ccccc32)cc1	G9a inh 14.1µM
CC1=C(C(=O)Nc2ccccc2)C(c2ccncc2)n2nc(SCc3ccccc3Cl)nc2N1 (centres undefined)	none
COC(=O)CC(=O)CSc1nc2cc(C(=O)NCC(C)C)ccc2c(=O)n1CCc1ccccc1	none
CCc1nnc(NC(=O)CSc2nnc(-c3cc4ccccc4cc3O)n2CC)s1	G9a inh 28µM
Cc1c(/C=N/Nc2nc3ccccc3[nH]2)c2ccccc2n1C	HP1b chromo inh 50µM, BAZ2B inh 18µM, GLS inh inconclusive, JMJD2A Tudor 32µM (no result: G9a inh)
CCC(C)C(N)C(=O)O (centres undefined)	none (no result: HP1b chromo inh, BAZ2B inh, JMJD2A Tudor)
COc1ccc(C(=O)/C=C/C(=O)N(CC(=O)NC2CCCCC2)Cc2cccs2)c(O)c1	G9a inh 16µM
CC(OC(=O)CC1CCCCC1)C(=O)Nc1ccc(F)cc1 (centres undefined)	none
COCC(=O)N1CCC(Oc2ccc(C(=O)N(C)CCCC3CCCC3)cc2)CC1	none
CCOc1ccccc1NC(=O)CSC1=Nc2ccccc2C2=NC(CC(=O)NC3CCCCC3)C(=O)N12 (centres undefined)	none
O=C(O)c1cc(-c2cccnc2)nn1-c1ccccn1	BAZ2B inh inconclusive, G9a inh 28.2µM
COCC1CCN(Cc2cn(Cc3ccccc3)nc2-c2cc3ccccc3o2)CC1	BAZ2B inh 56µM
Cc1cc(Br)ccc1NC(=O)C1CCN(S(=O)(=O)c2cnc[nH]2)CC1	none
Cc1cccc(C(=O)Nc2cc(S(=O)(=O)N3CCOCC3)ccc2N2CCCCC2)c1	none
CCCCCC(=O)N1C[C@@H](n2cc(-c3ccc(F)cc3)nn2)[C@H](O)C[C@@H]1c1ccc(OC)cc1	none (no result: HP1b chromo inh, BAZ2B inh, G9a inh, JMJD2A Tudor)
O=C(NCCCN1CCCC1=O)C(=O)NCC1OCCCN1S(=O)(=O)c1ccccc1 (centres undefined)	none (no result: HP1b chromo inh, BAZ2B inh, G9a inh, JMJD2A Tudor)
O=C(NCc1ccco1)c1ccc(COc2ccccc2Cl)cc1	G9a inh inconclusive, JMJD2A Tudor 56.2µM
O=C1CS(=O)(=O)N(Cc2cccc(F)c2)c2ccc(Br)cc21	none
COc1cc(CNCc2ccccn2)ccc1OCc1c(Cl)cccc1Cl	BAZ2B inh 89µM, JMJD2A Tudor inconclusive
Cn1cccc1Cc1nnc(SCC(=O)Nc2ccc(F)cc2F)n1-c1ccc(F)cc1	BAZ2B inh inconclusive
COc1ccc(C2CC(c3cccs3)=NN2C(=O)CCCC(=O)O)cc1OC (centres undefined)	none (no result: HP1b chromo inh, BAZ2B inh, G9a inh, JMJD2A Tudor)
Cn1c(=O)c2cc3c(nc2n(C)c1=O)CC(c1ccccc1)CC3=O (centres undefined)	JMJD2A Tudor 56µM
O=C(c1ccsc1)N1CCCC(N2CCOCC2)C1 (centres undefined)	none
CC(C)n1nc(Cc2cccc3ccccc23)c(C#N)c1N	none (no result: BAZ2B inh, G9a inh)
Cc1ccc(N(Cc2ccccc2F)S(C)(=O)=O)cc1C	BAZ2B inh 56µM
COc1ccccc1-c1cc(-c2ccccc2)nc(SCC(=O)O)c1C#N	none (no result: G9a inh)
CN1CCN(c2nnc(-c3ccc(Cl)cc3)c3ccccc23)CC1	none
Cc1cccc(/N=C/c2c(O)cc(C)oc2=O)n1	G9a inh 12.6µM, JMJD2A Tudor inconclusive
COc1ccc(Cl)cc1NC(=O)CN(C)C(=O)c1ccc(N2CCCCCC2)c([N+](=O)[O-])c1	HP1b chromo inh inconclusive, BAZ2B inh inconclusive, G9a inh 22µM, JMJD2A Tudor inconclusive
O=C1COc2ccc(-c3csc(=Nc4ccc(OC(F)F)cc4)n3CC3CCCO3)cc2N1 (centres undefined)	BAZ2B inh inconclusive, JMJD2A Tudor inconclusive
CCOC(=O)c1c(-c2ccccc2)oc2ccc(N(C(C)=O)S(=O)(=O)c3ccc(C)cc3)cc12	none
COc1ccc(OC)c(NC(=O)CSc2ncc3c(n2)-c2ccccc2N(C)S3(=O)=O)c1	HP1b chromo inh inconclusive, BAZ2B inh inconclusive
CCOc1ccc2c(c1)NC(c1ccc(OCC)c(OCC)c1)=NC(c1ccc(F)cc1)=N2	HP1b chromo inh inconclusive, BAZ2B inh inconclusive, G9a inh 11µM, JMJD2A Tudor 25µM
COc1cccc(NC(=O)c2ccc3nc(C)c(N(C)Cc4ccc(NC(C)=O)cc4)n3c2)c1	none (no result: HP1b chromo inh, BAZ2B inh, G9a inh, JMJD2A Tudor)
NC(=O)c1oc2ccc(Cl)cc2c1N	G9a inh inconclusive
S=c1[nH]nc(-c2c[nH]c3ccccc23)o1	G9a inh inconclusive, JMJD2A Tudor inconclusive
Cc1ccc(NC(=O)CSc2nnc(Cc3cccn3C)n2-c2ccc(F)cc2)cc1	BAZ2B inh inconclusive, G9a inh inconclusive
CC(=O)N/N=C/c1cc(C)n(-c2ccc(Br)cc2)c1C	BAZ2B inh inconclusive, G9a inh inconclusive
CC(C)(CNc1ccc(C(F)(F)F)cc1[N+](=O)[O-])N1CCOCC1	BAZ2B inh inconclusive, G9a inh 70.8µM, JMJD2A Tudor inconclusive
CCOC(=O)N1CCN(C(=O)C2CCN(Cc3cccc(OCc4ccccc4)c3)CC2)CC1	HP1b chromo inh inconclusive, BAZ2B inh inconclusive, G9a inh 14µM, JMJD2A Tudor 2.2µM
CCc1ccccc1NC(=S)N(Cc1ccc(OC)cc1)CC1CCC(C(=O)O)CC1 (centres undefined)	none
CC(C)(C)NC[C@H](O)CSc1nc(-c2ccc(C(N)=O)s2)cs1	G9a inh inconclusive (no result: HP1b chromo inh, BAZ2B inh, JMJD2A Tudor)
CCOc1ccc(NC(=O)c2cccc(-n3cccc3)c2)cc1S(=O)(=O)N1CCOCC1	BAZ2B inh 5.01µM (no result: HP1b chromo inh, GLS inh, JMJD2A Tudor)
Clc1ccccc1CN1CCN(/N=C/c2ccncc2)CC1	BAZ2B inh 45µM, G9a inh 45µM, JMJD2A Tudor inconclusive
O=C(Nc1ccc(OC(F)F)cc1)c1cc(S(=O)(=O)N2CCCCC2)ccc1N1CCOCC1	G9a inh 15.8µM
Cc1ccc(C)n1-c1ccc(N(C)C)cc1	HP1b chromo inh inconclusive, BAZ2B inh 25µM, GLS inh 13µM, G9a inh 7.1µM, JMJD2A Tudor 50µM
O=S1(=O)C2CC3CCC2(CN1Cc1cccc(F)c1)O3 (centres undefined)	none (no result: BAZ2B inh, GLS inh, G9a inh)
Cc1c(C(=O)N(Cc2ccc(N(C)C)cc2)C2CCS(=O)(=O)C2)oc2ccccc12 (centres undefined)	HP1b chromo inh inconclusive, BAZ2B inh 28µM, G9a inh 13µM, JMJD2A Tudor 14µM
CN1CCc2c(sc3c2c(=O)n(-c2ccccc2)c2nnc(SCc4ccccc4)n32)C1	G9a inh inconclusive, JMJD2A Tudor 89.1µM
O=C(COC(=O)c1ccc(F)cc1Cl)NCc1ccco1	HP1b chromo inh inconclusive, BAZ2B inh 50µM, G9a inh inconclusive, JMJD2A Tudor 50µM
COc1ccc(S(=O)(=O)N2CCOCC2)cc1NC(=O)c1cc2ccccc2o1	G9a inh 44.7µM
